Legend:
ETS1 [1] = target: T1, ETS1 (UniProt P14921); experiment: ETS1 binding intensity (PBM fluorescence), ETS1 alone (arbitrary fluorescence units); higher = stronger binding; conditions: ETS1 concentration 1 nM; RUNX1 concentration 0 nM
T1 sequence: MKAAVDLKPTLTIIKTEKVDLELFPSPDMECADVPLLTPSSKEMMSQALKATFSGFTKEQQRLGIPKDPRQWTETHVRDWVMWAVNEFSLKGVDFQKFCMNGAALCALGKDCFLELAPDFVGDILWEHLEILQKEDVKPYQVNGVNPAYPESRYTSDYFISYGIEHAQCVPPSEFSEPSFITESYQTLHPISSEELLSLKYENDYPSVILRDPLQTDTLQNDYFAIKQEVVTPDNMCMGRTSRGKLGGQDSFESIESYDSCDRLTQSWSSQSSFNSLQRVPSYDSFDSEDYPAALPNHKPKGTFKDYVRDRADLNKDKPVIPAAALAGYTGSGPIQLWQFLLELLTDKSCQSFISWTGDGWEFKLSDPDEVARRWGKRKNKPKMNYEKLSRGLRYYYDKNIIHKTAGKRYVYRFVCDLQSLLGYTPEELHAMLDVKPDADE

RUNX1 [2] = target: RUNX1 (UniProt Q01196); experiment: RUNX1 binding intensity (PBM fluorescence), RUNX1 alone (arbitrary fluorescence units); higher = stronger binding; conditions: RUNX1 concentration 2 nM; ETS1 concentration 0 nM
Protocol: (§1)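 Cooperative gcPBM on 36-bp genomic probes with neighbouring ETS1 and RUNX1 sites. Recombinant human RUNX1 (2 nM) was incubated alone or with ETS1 (25 nM) and detected with anti-RUNX1 antibody plus Alexa488 secondary. Values are medians over 4 replicate spots; the RUNX1+ETS1 data were normalised to the RUNX1-only data. The probes sit in constant array flanks that are not printed.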

ETS1 [3] = target: T1, ETS1; experiment: ETS1 binding intensity (PBM fluorescence) in presence of RUNX1, normalised to ETS1-only experiment (arbitrary fluorescence units); higher = stronger binding; conditions: ETS1 concentration 1 nM; RUNX1 concentration 25 nM
RUNX1 [4] = target: RUNX1 (UniProt Q01196); experiment: RUNX1 binding intensity (PBM fluorescence) in presence of ETS1, normalised to RUNX1-only experiment (arbitrary fluorescence units); higher = stronger binding; conditions: RUNX1 concentration 2 nM; ETS1 concentration 25 nM
Protocol: as §1
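Wherever RUNX1 binding intensity (PBM fluorescence) in presence of ETS1, normalised to RUNX1-only experiment is given: Full-length recombinant human ETS1 or RUNX1 bound to double-stranded 36-bp genomic probes on microarrays, detected by protein-specific primary antibody and Alexa488 secondary, spot fluorescence as median of four replicate spots.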
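Wherever RUNX1 binding intensity (PBM fluorescence), RUNX1 alone is given: Full-length recombinant human RUNX1 bound to double-stranded 36-bp genomic probes on a high-density microarray, scored as Alexa488 fluorescence per spot via anti-RUNX1 antibody, median of four replicate spots.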

Sequence of RUNX1 (Q01196 whole entry): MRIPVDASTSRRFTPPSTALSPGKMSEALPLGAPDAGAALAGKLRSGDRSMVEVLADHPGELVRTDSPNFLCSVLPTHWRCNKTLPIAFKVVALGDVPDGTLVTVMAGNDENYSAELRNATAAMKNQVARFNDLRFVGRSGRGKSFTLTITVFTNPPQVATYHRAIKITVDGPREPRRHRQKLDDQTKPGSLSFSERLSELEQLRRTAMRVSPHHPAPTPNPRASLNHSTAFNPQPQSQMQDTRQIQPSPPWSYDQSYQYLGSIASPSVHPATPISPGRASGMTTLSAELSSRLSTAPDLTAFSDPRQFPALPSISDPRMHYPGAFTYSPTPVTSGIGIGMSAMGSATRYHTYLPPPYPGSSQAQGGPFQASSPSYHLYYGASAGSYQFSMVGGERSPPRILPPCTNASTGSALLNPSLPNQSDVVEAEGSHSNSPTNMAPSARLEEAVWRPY

| Sequence | ETS1 binding intensity (ETS1 [1]) | RUNX1 binding intensity (RUNX1 [2]) | ETS1 binding intensity (ETS1 [3]) | RUNX1 binding intensity (RUNX1 [4]) |
| --- | --- | --- | --- | --- |
| ACCTGTAGGCGGAAGTCTGTGGCTTTATTTACACAG | 2340 | 792 | 5710 | 1730 |
| TGCATGCAACAGGAAGTGGGGTGTGGTTTGTTCTGG | 11600 | 760 | 39100 | 1890 |
| GAGTTGCTTCCGGCCGTGTTGGTGGTCTGAATTGAG | 1590 | 802 | 1830 | 1830 |
| TGTGGAGACAGGAAGCACTAACCTCAAACCTCTTTC | 2730 | 908 | 8830 | 1770 |
| CGGGCGAGCGCAGGATGCGGTTGTCGAACGCGCGGC | 764 | 762 | 1050 | 1100 |
| GCGAGACGCGGAAGAGGCTTGCGGTTGACCAAAGAA | 407 | 1830 | 2010 | 4310 |
| CGTTCTCTCATTTCCTGTGTGCACCCACATGAACCA | 3340 | 1740 | 3230 | 2920 |
| TACATCTTCAGAGGAAGTGGGTTTGTGTATCTTTGA | 2460 | 786 | 3750 | 1380 |
| ATGCTAGAAAGCAGGAAGCCACAGACACGCCCCAAC | 1180 | 857 | 1120 | 875 |
| GCAGCCCAGCTTCCTGCAGACCAAAACCACAAGCAG | 542 | 1390 | 2540 | 4140 |
| CTGACAGTTACTTCCTGTCTTTGTGGGCGATTGTGA | 3170 | 829 | 4620 | 2390 |
| TCTGTCGCACATCCGGTGTGAGCTGCGGGGCGGTGG | 7930 | 753 | 10600 | 1640 |
| TCTTGCCCGGGTCGGAAATGGTGGTCACGAGCGCTT | 1110 | 772 | 1600 | 991 |
| TGCGCCGGGAGGAAGGGCTCCAAAACCACAGGGCGG | 411 | 900 | 1400 | 927 |
| TGCACCCGCCACTTCCGCATCGAACCGCCGCTTCAA | 1100 | 1030 | 1140 | 3470 |
| CTGTTTCCTGCCTTTGCTGTCTGTGACCGCATCAGT | 478 | 1310 | 1490 | 2840 |
| GGCGGATGGGGAGAAGAGAGTGGCTGTGGTCTCTGG | 371 | 861 | 491 | 712 |
| CCCAGGCTTCCGGGTTGAATATGTGGGCTGAGGCGA | 455 | 819 | 415 | 1420 |
| CTGAGTGAGACAGGATGTGGGCAGACCTCTAACACA | 5110 | 733 | 11000 | 3230 |
| TGCAAGAGGAAGCTGGGGTTTGTGGTTCATGTTTTG | 528 | 874 | 1000 | 1390 |
| TGGGGCTCTTCCTGCTTATGTGACCACAGCACCTTG | 402 | 936 | 679 | 1760 |

— the supplement of paper PMC10681739
